{"source": "PubChem BioAssay AID463173", "about": "(ICCB-Longwood Screening Facility, Harvard Medical School, 2010)", "note": "The campaign covered roughly 52,000 compounds. About 4,300 (8.3%) were called active. The sample as a whole holds a higher share of actives than the screen did. A number with no mark means an inactive call. No stated cut-off is given here; in the data, active means survival mostly below about 52% (no sharp cut-off); inactive means mostly above about 56%."}
{"tested_on": "DeltatarO mutant", "test": "S. aureus survival, RN4220 and DeltatarO strains – OD600, teichoic acid synthesis inhibitors, primary screen (AID 463173)", "conditions": "S. aureus RN4220 wild type/DeltatarO growth, OD600, 18 h, hits give low values, screened at 18.75 µg/mL (by protocol)"}
{"smiles": "COc1ccc(-n2ccn(Cc3ccccc3Cl)c(=O)c2=O)cc1OC", "survival": "61%"}
{"smiles": "O=C1Nc2ccc(S(=O)(=O)Nc3ccccc3O)c3cccc1c23", "survival": "62%"}
{"smiles": "COc1cccc2cc(-c3csc(-c4ccc(Cl)cc4)n3)c(=O)oc12", "survival": "99%"}
{"smiles": "Cc1oc(-c2ccc(C(=O)NCCCOC(C)C)cc2)nc1CS(=O)(=O)c1ccccc1", "survival": "-4% (active)"}
{"smiles": "COC(=O)Cn1c(C(O)c2ccccc2)nc2ccccc21", "note": "(stereo not drawn)", "survival": "71%"}
{"smiles": "Cc1ccc(C)c(CN2C(=O)c3ccccc3S(=O)(=O)c3ccc(C(=O)NCCc4ccc(Cl)cc4)cc32)c1", "survival": "111%"}
{"smiles": "COC(=O)c1ccc(Cn2c(SCc3ccccc3F)nc3ccncc32)cc1", "survival": "42% (active)"}
{"smiles": "COc1ccc(CCNc2nc3c(-c4cccc(C(F)(F)F)c4)nnn3c3ccccc23)cc1OC", "survival": "85%"}
{"smiles": "CCc1ccc(-n2c(=O)c3c4c(sc3n(CC(=O)c3ccc(F)cc3)c2=O)CCC4)cc1", "survival": "81%"}
{"smiles": "Cc1oc(-c2cccc(Cl)c2)nc1CN1CCCC(C(=O)NCc2ccc(F)cc2)C1", "note": "(stereo not drawn)", "survival": "52%"}
{"smiles": "N#CCN(CC#N)C(=O)Cc1cccs1", "survival": "102%"}
{"smiles": "CCCCOc1ccc(C2(C(=O)O)CCCC2)cc1", "survival": "103%"}
{"smiles": "CCCn1c2ccccc2c2cnn(CC(=O)NCCCN(Cc3ccccc3)C(C)C)c(=O)c21", "survival": "88%"}
{"smiles": "Cc1ccc(OCC(=O)Nc2nc(-c3ccc(Br)cc3)ns2)cc1", "survival": "72%"}
{"smiles": "Cc1cc(C)cc(NC(=O)COCc2cc(-c3ccc4c(c3)OCO4)on2)c1", "survival": "55%"}
{"smiles": "Cc1cc(C)cc(Nc2sc(C(=O)c3ccccc3)c(N)c2S(=O)(=O)c2ccccc2)c1", "survival": "101%"}
{"smiles": "COC(=O)c1cc2oc3ccccc3c2n1Cc1cccc(C)c1", "survival": "31% (active)"}
{"smiles": "CCC(C)Nc1ncnc2c1cnn2-c1ccc(F)cc1", "note": "(stereo not drawn)", "survival": "72%"}
{"smiles": "CC(=O)Nc1cccc(NC(=O)Cn2cnc3c2c(=O)n(C)c(=O)n3C)c1", "survival": "70%"}
{"smiles": "Cc1cccc(N(CC(=O)Nc2cccc(Cl)c2C)S(C)(=O)=O)c1C", "survival": "61%"}
{"smiles": "O=C(NCCc1ccccc1Cl)c1ccc2c(c1)nc1n2CCCCC1", "survival": "80%"}
{"smiles": "CC(C)C(=O)Nc1cccc(C(=O)Nc2nnc(C(F)(F)F)s2)c1", "survival": "58%"}
{"smiles": "O=C1CN(C(=O)COc2ccc(Cl)cc2)C(c2ccc(F)cc2)c2cc(Br)ccc2N1", "note": "(stereo not drawn)", "survival": "36% (active)"}
{"smiles": "CCCCCc1ccc(-c2ccc(C(=O)Oc3ccc(C(=O)OC)cc3)cc2)nc1", "survival": "71%"}
{"smiles": "Cc1cc(C)c2oc(C(=O)Nc3ccc(S(=O)(=O)N4CCCCC4)cc3)cc(=O)c2c1", "survival": "45% (active)"}
{"smiles": "Cc1ccc(Cn2ccn(CC(=O)Nc3c(C)cc(C)cc3C)c(=O)c2=O)cc1", "survival": "47%"}
{"smiles": "Cc1cc(Oc2c(C(F)(F)F)oc3c(CN4CCC(C)CC4)c(O)ccc3c2=O)cc(C)c1Cl", "survival": "70%"}
{"smiles": "CC(=O)Nc1ccc(NC(=O)C2CCN(S(=O)(=O)c3ccc4c(c3)CCCC(=O)N4)CC2)cc1", "survival": "85%"}
{"smiles": "COc1ccc(C(C(=O)NC2CCCC2)N(Cc2ccc(C)cc2)C(=O)c2ccn[nH]2)cc1OC", "note": "(stereo not drawn)", "survival": "104%"}
{"smiles": "CC1=C(C(=O)Nc2cccc(C(F)(F)F)c2)C(c2ccccn2)n2ncnc2N1", "note": "(stereo not drawn)", "survival": "102%"}
{"smiles": "CCOc1ccc(NC(=O)CC2C(=O)N(c3cccc(C)c3)C(=O)N2Cc2cccs2)cc1", "note": "(stereo not drawn)", "survival": "89%"}
{"smiles": "CCN(CC)C(=O)c1cc(-c2ccc(Cl)cc2)on1", "survival": "36% (active)"}
{"smiles": "CCOc1c(CC2C(=O)Nc3ccc(Br)cc32)cccc1OC", "note": "(stereo not drawn)", "survival": "102%"}
{"smiles": "O=C(Nc1ccc2c(c1)N(C1CCCC1)C(=O)c1ccccc1S2)c1ccc(F)cc1", "survival": "66%"}
{"smiles": "COc1ccc(Cn2c(=O)[nH]c3cc(C(=O)N4CCN(c5cccc(OC)c5)CC4)ccc3c2=O)cc1", "survival": "63%"}
{"smiles": "COc1cccc(OCc2nc3ccccc3n2Cc2ccccc2)c1", "survival": "62%"}
{"smiles": "CCN(c1ccccc1C)S(=O)(=O)c1nnc(NC(=O)c2ccccc2C)s1", "survival": "15% (active)"}
{"smiles": "Cc1nc2c(C(=O)NCCc3ccc(Cl)cc3)cnn2c(C)c1Cc1c(F)cccc1Cl", "survival": "75%"}
{"smiles": "COC(=O)c1ccccc1NC(=O)c1nc(S(=O)(=O)Cc2cccc(C)c2)ncc1Cl", "survival": "39% (active)"}
{"smiles": "CC1CCC(Nc2ncnc3onc(-c4ccc(Cl)cc4)c23)CC1", "note": "(stereo not drawn)", "survival": "47% (active)"}
{"smiles": "CC(C)CCNC(=O)Nc1ccc2c(c1)N(C)C(=O)c1ccccc1S2", "survival": "89%"}
{"smiles": "Nc1nc(SCC(=O)N(CCO)CCO)nc2sc3c(c12)CCCC3", "survival": "110%"}
{"smiles": "CCCCCOC(=O)c1ccc(Nc2nc(C(=O)OCC)nc3ccccc23)cc1", "survival": "60%"}
{"smiles": "CCc1ccc(OC(C)C(=O)N2CCC(c3nc4ccccc4s3)CC2)cc1", "note": "(stereo not drawn)", "survival": "28% (active)"}
{"smiles": "COc1ccccc1N1CCN(C(=O)Cn2ncc3ccsc3c2=O)CC1", "survival": "114%"}
{"smiles": "CC(C)CCn1nnnc1CN1CCN(Cc2ccc3c(c2)OCO3)CC1", "survival": "69%"}
{"smiles": "CCC1CN(C(=O)N2CCC(C(=O)NCc3cccc(C)c3)CC2)c2ccccc2O1", "note": "(stereo not drawn)", "survival": "77%"}
{"smiles": "Cc1ccc(S(=O)(=O)Nc2c(C)nc3nc(C)[nH]n3c2=O)c(C)c1", "survival": "117%"}
{"smiles": "CCc1ccc(-c2[nH]nc3nc(-c4ccc(OC)cc4)cc(C(=O)NCCc4ccc(OC)c(OC)c4)c23)cc1", "survival": "81%"}
{"smiles": "CC(C)CC(=O)n1nc(-c2cccnc2)nc1NCc1ccc(F)cc1", "survival": "89%"}
{"smiles": "CC1=C(C(=O)OC2CCCCCC2)C(c2cccc(F)c2F)CC(=O)N1", "note": "(stereo not drawn)", "survival": "128%"}
{"smiles": "COC(=O)C(NC(=O)CC(C)C)(Nc1nc2c(s1)CCCC2)C(F)(F)F", "note": "(stereo not drawn)", "survival": "120%"}
{"smiles": "Cc1ccc(F)cc1NC(=O)CCSc1nc(-c2ccco2)cc(C(F)(F)F)n1", "survival": "48%"}
{"smiles": "COc1cc(NS(=O)(=O)c2ccc(NC(=O)c3ccc(Cl)cc3Cl)cc2)nc(OC)n1", "survival": "98%"}
{"smiles": "Cc1nn(-c2ccc(Cl)cc2)c2nc(-c3cccnc3)cc(C(F)(F)F)c12", "survival": "39% (active)"}
{"smiles": "CN(C)c1ccc(C(CNS(=O)(=O)c2ccc(F)cc2F)N2CCOCC2)cc1", "note": "(stereo not drawn)", "survival": "69%"}
{"smiles": "Cc1ccc2onc(CC(=O)N3CCN(c4ccccc4F)CC3)c2c1", "survival": "71%"}
{"smiles": "COc1ccc(CNC(=O)c2cc(-c3cccc(Cl)c3)on2)cc1", "survival": "49%"}
{"smiles": "CCOC(=O)c1c(-c2ccccc2)oc2ccc(NS(=O)(=O)c3ccccc3)cc12", "survival": "35% (active)"}
{"smiles": "CCOc1ccc(-c2nnc(Nc3ccc(S(N)(=O)=O)cc3)c3ccccc23)cc1", "survival": "56%"}
{"smiles": "CC(C(=O)O)N1CCCC1", "note": "(stereo not drawn)", "survival": "94%"}
{"smiles": "CCOc1ccc(CC(=O)NCCc2csc(-c3ccc(C(F)(F)F)cc3)n2)cc1", "survival": "77%"}
{"smiles": "COc1cc2ccccc2cc1C(=O)Nc1ccc2oc(-c3ccc(F)cc3Cl)nc2c1", "survival": "59%"}
{"smiles": "Cc1ccc(Cl)cc1NC(=O)Cn1c(=O)n(CCC(=O)N2CCc3ccccc3C2)c(=O)c2ccccc21", "survival": "102%"}
{"smiles": "CN(C)c1ccc(-c2nc3ccccn3c2NC2CCCC2)cc1", "survival": "83%"}
{"smiles": "Cc1c(F)cccc1NC(=O)C1CCCN1S(=O)(=O)c1ccc(F)cc1", "note": "(stereo not drawn)", "survival": "72%"}
{"smiles": "Cn1c2ccccc2c2nnc(SCC(N)=O)nc21", "survival": "76%"}
{"smiles": "CCOc1ccc(S(=O)(=O)N(CC(=O)Nc2cccnc2)c2ccccc2)cc1", "survival": "114%"}
{"smiles": "CCc1nc2ccccc2n1CCO", "survival": "77%"}
{"smiles": "Cc1ccc(C)c(Cn2c(=O)cc(C)c3c(C)nn(C)c32)c1", "survival": "91%"}
{"smiles": "COc1ccc(NC(=O)c2ccc3c(c2)sc2nc(-c4ccc(OC)cc4)cn23)cc1", "survival": "61%"}
{"smiles": "COc1ccc(NC(=O)c2oc3ccccc3c2NC(=O)c2cc3ccccc3o2)c(OC)c1", "survival": "72%"}
{"smiles": "COc1ccc(C(=O)N2c3ccc(C)cc3C(C)(c3ccccc3)CC2(C)C)cc1", "note": "(stereo not drawn)", "survival": "25% (active)"}
{"smiles": "Cc1ccc(Cn2ccnc2SCC(=O)NCc2ccc(F)cc2)cc1", "survival": "101%"}
{"smiles": "COC(=O)C(NC(=O)CCc1c(C)nc2c(-c3ccccc3)c(C)nn2c1C)C(C)C", "note": "(stereo not drawn)", "survival": "109%"}
{"smiles": "COc1cc(NC(=O)CCc2nc3cccnc3n2Cc2cccs2)cc(OC)c1OC", "survival": "78%"}
{"smiles": "COc1ccccc1CNC(=O)c1cccn1-c1nnc(N2CCCCC2)s1", "survival": "37% (active)"}
{"smiles": "Cc1cccc(CNC(=O)c2ccc(Cn3c(SCc4ccccc4)nc4cccnc43)cc2)c1", "survival": "92%"}
{"smiles": "CCc1ccc(CN(C(=O)c2cc(=O)c3ccc(C)cc3o2)C2CCS(=O)(=O)C2)cc1", "note": "(stereo not drawn)", "survival": "107%"}
{"smiles": "COc1ccccc1NC(=O)CCN1CCC(C(N)=O)CC1", "survival": "193%"}
{"smiles": "CC(C)c1ccc(NC(=O)c2ccc(CN3CC(=O)N4CCCCC4C3=O)cc2)cc1", "note": "(stereo not drawn)", "survival": "77%"}
{"smiles": "Cc1ccc2c(=O)cc(C(=O)Nc3ccc(S(=O)(=O)N(C)Cc4ccccc4)cc3)oc2c1C", "survival": "92%"}
{"smiles": "Cc1cc(F)ccc1Nc1nc2ccccc2n2nnnc12", "survival": "111%"}
{"smiles": "COc1ccc(Cn2c(CCC(=O)Nc3ccc(Br)c(C)c3)nc3cccnc32)cc1", "survival": "71%"}
{"smiles": "Cc1cc(C)cc(C(=O)Nc2c(C(=O)Nc3ccccc3F)oc3ccccc23)c1", "survival": "80%"}
{"smiles": "Cc1cccc2sc(N(Cc3cccnc3)C(=O)Cc3ccccc3)nc12", "survival": "81%"}
{"smiles": "COC(=O)c1ccc(Cl)cc1NC(=O)N(Cc1ccc(OC)cc1)C1CCN(C(C)=O)CC1", "survival": "-5% (active)"}
{"smiles": "CCn1cc(S(=O)(=O)c2ccc(OC)cc2)c(=O)c2cc(F)c(N3CCC(C)CC3)cc21", "survival": "83%"}
{"smiles": "CCOc1ccccc1NC(=O)C1CCCN1S(=O)(=O)c1ccc2nc(-c3ccccc3)[nH]c2c1", "note": "(stereo not drawn)", "survival": "50%"}
{"smiles": "CCc1ccc(OCCSc2nc3ccccc3n2CC(=O)N2CCCCC2)cc1", "survival": "40% (active)"}
{"smiles": "COc1ccc(CCNC(=O)Cn2cc(C(=O)c3ccccc3)c(=O)c3ccc(C)nc32)cc1OC", "survival": "124%"}
{"smiles": "CCCCNC(=O)c1cnc2c(-c3ccc(OCC)c(OCC)c3)c(C)nn2c1-c1ccccc1", "survival": "73%"}
{"smiles": "O=C(Nc1cccc(Cl)c1)N1CCSc2ccccc21", "survival": "79%"}
